Screens from PubChem.
D2 ag-1: activates the human D2 dopamine receptor; P14416; DiscoveRx PathHunter D2 beta-arrestin, luminescence, 90 min; 100% = 57 uM dopamine signal; activation, % (no concentration beside the values); 0.084% of 360,000 active; AID 624465; in the data active = activation above about 40%; inconclusive = between about 15% and that limit
Target sequence (P14416 whole entry, looked up): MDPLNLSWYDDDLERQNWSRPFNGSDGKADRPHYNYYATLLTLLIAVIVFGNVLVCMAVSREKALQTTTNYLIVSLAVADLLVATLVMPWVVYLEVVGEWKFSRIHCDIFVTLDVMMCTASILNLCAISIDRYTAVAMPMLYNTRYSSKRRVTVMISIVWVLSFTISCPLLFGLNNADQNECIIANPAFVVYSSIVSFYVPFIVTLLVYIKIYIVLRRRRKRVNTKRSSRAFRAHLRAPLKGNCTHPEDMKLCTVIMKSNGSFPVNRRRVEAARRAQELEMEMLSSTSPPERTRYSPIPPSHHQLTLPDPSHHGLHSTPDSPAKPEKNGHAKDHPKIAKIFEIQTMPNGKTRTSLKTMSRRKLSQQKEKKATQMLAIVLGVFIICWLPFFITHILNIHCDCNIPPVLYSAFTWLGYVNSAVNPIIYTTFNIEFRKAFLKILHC
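DiscoveRx PathHunter D2 beta-arrestin cells (2,100/well) attached overnight, then compound-stimulated 90 min at 37 C in HBSS/10 mM HEPES/0.1% Tween-20 buffer; beta-galactosidase complementation read by luminescence after 1 h at ambient temperature. Dopamine 57 uM final (EC100) as control.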
D2 ag-2: agonists of human D2 dopamine receptor | P14416 | HEK293 T-REx D2 cells, calcium flux agonist mode | activation, % at 2 µM | 0.53% of 340,000 active | AID 485358;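 active = activation over 3 SD above normal in the single-dose calcium agonist read, cut at about 30% in these data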
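Agonism scored from kinetic calcium signal (1 read/sec, 180 s) following compound pin transfer, after a 10 s baseline. Cells: HEK293 Trex line expressing inducible D2 receptor coupled to calcium, dye-loaded after overnight culture at 30 C.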
D2 antag: D2 dopamine receptor (human) antagonism; P14416; HEK293 TREx D2 cells, calcium flux, dopamine EC80; inhibition, % at 10 µM; 2% of 340,000 active; AID 485344; in the data active = inhibition above about 30%; inactive = below that, where a call was filed
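Read-out: kinetic calcium fluorescence (1 cycle/s) in inducible HEK293 T-REx D2 cells after an EC80 dopamine addition that followed 180 s compound preincubation. Loss of the dopamine response indicates antagonism.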
D2 PAM-1: potentiates the human D2 dopamine receptor allosterically; AID 624464; 0.23% of 360,000 active; DiscoveRx D2 beta-arrestin cells, luminescence, 90 min; 100% = 57 uM dopamine signal; potentiation, % (no concentration beside the values); P14416; in the data active = potentiation above about 50%; inconclusive = mostly about 30% to 49%
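D2 cells co-treated with compound plus 50 nM dopamine (EC20) for 90 min at 37 deg C to detect potentiation. Beta-arrestin recruitment was read as enzyme-fragment luminescence after 1 h at ambient temperature. Full response was set by 57 uM dopamine.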
D2 PAM-2: positively modulates the human D2 dopamine receptor allosterically | AID 485347 | HEK293 T-REx D2, calcium flux, EC20 dopamine potentiation | 0.34% of 340,000 active | potentiation, % at 10 µM | P14416;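 active = potentiation over 3 SD above the plate norm, cut at about 30% in these data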
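Tetracycline-induced HEK293 T-REx cells force-coupled to calcium signalling expressed D2; compounds were pin-added after a 10 s baseline, read kinetically 180 s, then an EC20 dopamine challenge followed with a further 180 s calcium read.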
Numbers stand for hits; i = inactive; ? = inconclusive; nt = not tested or not shown; ! = a repeat was not active. Rows were chosen to be rich in hits. Some 2.4% of all compounds tested hit in one or more screens of this group.

SMILES | D2 ag-1 | D2 ag-2 | D2 antag | D2 PAM-1 | D2 PAM-2
CC1=C(c2ccc(C)c(C)c2)S(=O)(=O)N=C1N1CCC(C(=O)NCCc2ccc(Cl)cc2)CC1 | nt | i | nt | nt | i
O=C(N/N=C/c1ccc(OC(F)F)cc1)C1=COCCO1 | i | i | i | i | i
O=C(CNC(=O)c1cccs1)NCC(=O)OCc1ccc(F)cc1 | i | i | i | i | 35
COc1ccccc1C(=O)NC(=S)Nc1cccnc1Cl | i | i | i | i | i
CC1CN(CCOc2ccc([N+](=O)[O-])cc2)CC(C)O1 (stereo not given) | i | i | i | i | i
COC(=O)c1ccc(CNC(=O)c2ccc(S(=O)(=O)N(C)c3ccccc3OC)cc2)cc1 | i | i | 48.6 | i | i
Cc1nn(CC(=O)NCCCN2CCN(C)CC2)c(=O)c2cc(-c3ccccc3)nn12 | i | i | i | i | 30
Cc1ccc(NC(=O)Cn2c(=O)cc(-c3ccccc3)c3c(C)nn(C)c32)c(Cl)c1 | nt | i | nt | nt | i
COc1ccc(N2CCN(C(=O)c3ccc(-c4nc(COc5ccccc5)c(C)o4)cc3)CC2)cc1 | nt | i | nt | nt | i
COc1cccc(NC(=S)N(CCCN2CCCC(C)C2)Cc2cccs2)c1 (stereo not given) | i | i | 59.1 | i | i
CC(C)c1ccc(N=c2c([N+](=O)[O-])nn(-c3ccc4c(c3)OCCO4)n2O)cc1 | i | i | i | 71.5 | i
O=S(=O)(c1cccc(C(F)(F)F)c1)N1CCC(Oc2ccc(-n3cnnn3)cc2)CC1 | nt | nt | nt | nt | i
O=C(C1CCC(C(=O)N2CCc3ccccc32)CC1)N1CCc2ccccc21 (stereo not given) | i | i | i | i | i
COc1ccc(Cl)cc1NS(=O)(=O)c1c(C)nc2scc(C)n2c1=O | nt | i | nt | nt | i
COc1ccc(C(C)(C)NC(=O)C2CCC(=O)N(CCCN3CCCC3=O)C2)cc1 (stereo not given) | i | i | 33 | i | i
COc1cc(NC(=O)CSc2nc(C)c(C(=O)Nc3ccccc3)c(-c3ccc(OC)c(OC)c3)c2C#N)c(OC)cc1Cl | nt | i | nt | nt | i
CCCCn1c(N)c(N(CC(C)C)C(=O)C2CC(=O)N(c3ccc4c(c3)OCCO4)C2)c(=O)[nH]c1=O (stereo not given) | i | i | 39 | i | i
O=C(c1cc2ccccc2[nH]1)N(Cc1cccnc1)CC1CCCN(C2CCCCC2)C1 (stereo not given) | i | i | 38.8 | i | i
COc1cc(C(=O)O/N=C(\N)c2ccncc2)cc(OC)c1OC | i | i | i | 84 | i
COc1ccccc1NC(=O)NCCN1CCN(c2cccc(Cl)c2)CC1 | i | i | 53.2 | i | i
COc1ccccc1-c1nc(SCC(=O)NCc2ccccc2)c2c(=O)n(C)c(=O)n(C)c2n1 | nt | i | nt | nt | i
Nc1[nH]n2c(=O)c3c(nc2c1N=Nc1ccccc1)CCCC3 | i | i | 37.5 | i | i
Cc1ccc(Cn2c(C(=O)NCc3ccccc3Cl)cc3sccc32)cc1 | nt | i | nt | nt | i
S=C(NCCN1CCOCC1)Nc1ccc(Cl)cc1 | i | i | i | i | i
CCCCN(CC)C(=O)c1ccc2c(c1)NC(=O)c1ccccc1S2 | nt | i | nt | nt | i
SMILES | D2 ag-1 | D2 ag-2 | D2 antag | D2 PAM-1 | D2 PAM-2
CN1CCC=C(C(=O)N2c3ccccc3Sc3ccc(Cl)cc32)C1 | i | i | 39 | i | i
COc1ccc(N2Cc3cccc(C(=O)Nc4cccc(F)c4)c3C2=O)cc1 | nt | i | nt | nt | i
CCC1CCc2nc3sc(C(=O)Nc4ccc(C)cc4)c(N)c3cc2C1 (stereo not given) | nt | i | nt | nt | i
CNC(=O)C1CCC(Cn2c(=O)c3sccc3n(CC(=O)Nc3cc(C)cc(C)c3)c2=O)CC1 (stereo not given) | nt | i | nt | nt | i
COc1ccc(C(CC(=O)Nc2cccc(C)c2C)N2Cc3ccccc3C2=O)cc1 (stereo not given) | nt | i | nt | nt | i
Cc1ccc(C(=O)OCc2nnc(-c3ccccc3)o2)o1 | i | i | i | i | 32
Cc1cc(NC(=S)N(CCN2CCCCC2)Cc2ccco2)ccc1Cl | i | i | 35.3 | i | i
CCC(NC(=O)C1CCC1)c1ccc(C)cc1 (stereo not given) | i | i | 37 | i | i
CCOc1ccc(OCCn2nnc3ccccc3c2=O)cc1 | i | i | i | i | 52
Cc1nc2sccn2c(=O)c1S(=O)(=O)Nc1ccc(N2CCN(C(=O)C(C)C)CC2)cc1 | i | i | i | i | 51!
COc1ccc(CN2CCC(C(=O)N(C)CCc3ccc(OC)c(OC)c3)CC2)c(OC)c1 | i | i | i | i | 30.9
CCN(CC)C(=O)Cn1c(=O)n(CC(=O)N2CCCCC2)c(=O)c2sccc21 | i | i | 33 | i | i
Nc1nonc1/C(=N/O)N1CCN(CCO)CC1 | i | i | 51 | i | i
CN(C)c1ccc(/C=C/C(=O)c2cccc(Br)c2)cc1 | i | 113 | i | i | i
O=[N+]([O-])c1ccccc1NCCNS(=O)(=O)c1ccc(Cl)cc1 | i | i | 34 | i | i
CCOc1ccccc1NC(=O)CSc1nncc2ccccc12 | i | i | i | i | 35
COc1ccc(S(=O)(=O)N2CCC(C(=O)NCCN3CCOCC3)CC2)cc1OC | i | i | i | i | i
O=C(NCc1cccs1)C(=O)NCC(c1ccco1)N1CCN(c2ccccc2)CC1 (stereo not given) | i | i | i | i | i
COc1cc(C(CCN2CCCC2)c2c(OC)cc(OC)c3ccc(=O)oc23)cc(OC)c1OC (stereo not given) | i | i | 33 | i | i
COc1ccc2c(c1)c1c(c(=O)n(-c3ccccc3C)c(=O)n1CC(N)=O)n2C | nt | i | nt | nt | i
CCCCS(=O)(=O)c1oc(-c2ccc(F)cc2)nc1S(=O)(=O)c1ccccc1 | nt | i | nt | nt | i
CC(C)CC(=O)Nc1ccc(C(=O)CN2C(=O)NC3(CCOc4ccccc43)C2=O)cc1 (stereo not given) | i | i | i | i | 32.9
COc1ccc(N(C)S(=O)(=O)c2ccc3c(c2)n(C)c(=O)c(=O)n3C)cc1 | nt | i | nt | nt | i
COc1ccccc1CNc1ncnc2c1c(-c1ccccc1)cn2-c1cccc(C)c1 | nt | i | nt | nt | i
COCc1cc(CN2CCN(CCCc3ccccc3)C(CCO)C2)ccc1OC (stereo not given) | i | i | i | i | i
CCc1ccccc1NC(=S)NC1CC2CCC(C1)N2Cc1ccco1 (stereo not given) | i | i | i | i | i
COc1cccc(CNC(=O)CSC2=Nc3ccccc3C3=NC(C(C)C)C(=O)N23)c1 (stereo not given) | nt | i | nt | nt | i
COC(=O)CN1C(=O)CSc2ccc(S(=O)(=O)Nc3cccc(Cl)c3C)cc21 | nt | i | nt | nt | i
O=C(N/N=C/c1cccc([N+](=O)[O-])c1)c1ccc(Br)cc1 | i | i | i | i | i
Fc1ccccc1/C=N/n1cc(-c2ccccc2)[nH]c1=S | i | i | 37.8 | i | i
